Data as given in ChEMBL document CHEMBL1961873, “Compounds: GSK PKIS; Assays: Nanosyn kinase panel” (2012).

How the values were obtained:
[1] = molecular target: Ribosomal protein S6 kinase alpha-6 (Homo sapiens) (UniProt Q9UK32); settings: at 1 µM;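 also: each value is a mean inhibition of RSK4 from a GSK PKIS panel screen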
[2] = molecular target: T1, Serine/threonine-protein kinase Sgk1 (Homo sapiens) (UniProt O00141); settings: at 0.1 µM
T1 sequence (whole entry): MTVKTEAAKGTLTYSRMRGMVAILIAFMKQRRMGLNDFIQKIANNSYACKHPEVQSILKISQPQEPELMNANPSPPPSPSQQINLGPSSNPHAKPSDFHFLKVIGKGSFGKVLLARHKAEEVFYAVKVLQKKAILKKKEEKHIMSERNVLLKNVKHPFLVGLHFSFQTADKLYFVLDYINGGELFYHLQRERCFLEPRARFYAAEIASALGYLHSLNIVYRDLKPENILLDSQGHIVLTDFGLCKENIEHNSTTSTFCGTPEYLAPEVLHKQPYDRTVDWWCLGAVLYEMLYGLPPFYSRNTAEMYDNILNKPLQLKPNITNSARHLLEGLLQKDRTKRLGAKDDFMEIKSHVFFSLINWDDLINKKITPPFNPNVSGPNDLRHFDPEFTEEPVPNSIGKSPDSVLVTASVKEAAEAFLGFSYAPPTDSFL

[3] = molecular target: T1, Serine/threonine-protein kinase Sgk1 (Homo sapiens); settings: at 1 µM
[4] = molecular target: T2, Serine/threonine-protein kinase Sgk2 (Homo sapiens) (UniProt Q9HBY8); settings: at 0.1 µM
T2 sequence (whole entry): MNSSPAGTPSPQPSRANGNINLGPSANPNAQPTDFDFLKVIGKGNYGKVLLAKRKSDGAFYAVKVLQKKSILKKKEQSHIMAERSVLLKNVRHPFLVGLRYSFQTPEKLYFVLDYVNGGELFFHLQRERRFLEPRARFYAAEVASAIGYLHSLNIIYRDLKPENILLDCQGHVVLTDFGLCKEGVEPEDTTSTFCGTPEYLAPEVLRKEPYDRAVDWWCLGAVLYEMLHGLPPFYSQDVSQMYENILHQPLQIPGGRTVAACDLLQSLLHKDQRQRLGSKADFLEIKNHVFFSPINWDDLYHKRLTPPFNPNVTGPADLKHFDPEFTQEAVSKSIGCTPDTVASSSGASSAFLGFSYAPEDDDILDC

[5] = molecular target: T2, Serine/threonine-protein kinase Sgk2 (Homo sapiens); settings: at 1 µM
[6] = molecular target: T3, Serine/threonine-protein kinase Sgk3 (Homo sapiens) (UniProt Q96BR1); settings: at 0.1 µM
T3 sequence (whole entry): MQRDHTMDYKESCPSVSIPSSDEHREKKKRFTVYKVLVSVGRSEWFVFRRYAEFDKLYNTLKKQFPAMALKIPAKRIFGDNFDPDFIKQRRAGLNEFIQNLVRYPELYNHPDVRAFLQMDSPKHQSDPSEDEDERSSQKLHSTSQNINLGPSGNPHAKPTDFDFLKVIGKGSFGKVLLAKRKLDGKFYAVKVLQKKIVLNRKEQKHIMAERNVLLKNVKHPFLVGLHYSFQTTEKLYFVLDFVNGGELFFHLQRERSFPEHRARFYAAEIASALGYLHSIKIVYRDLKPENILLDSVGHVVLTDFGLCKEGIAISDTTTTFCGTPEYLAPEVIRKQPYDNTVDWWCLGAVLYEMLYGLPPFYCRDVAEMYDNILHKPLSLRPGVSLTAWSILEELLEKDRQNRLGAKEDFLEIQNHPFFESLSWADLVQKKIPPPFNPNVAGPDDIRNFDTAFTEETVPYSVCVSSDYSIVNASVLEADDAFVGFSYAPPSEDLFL

[7] = molecular target: T3, Serine/threonine-protein kinase Sgk3 (Homo sapiens); settings: at 1 µM
[8] = molecular target: 5'-AMP-activated protein kinase catalytic subunit alpha-1 (Homo sapiens) (UniProt Q13131); settings: at 0.1 µM
5'-AMP-activated protein kinase catalytic subunit alpha-1 (Homo sapiens), sequence (Q13131 whole entry, looked up): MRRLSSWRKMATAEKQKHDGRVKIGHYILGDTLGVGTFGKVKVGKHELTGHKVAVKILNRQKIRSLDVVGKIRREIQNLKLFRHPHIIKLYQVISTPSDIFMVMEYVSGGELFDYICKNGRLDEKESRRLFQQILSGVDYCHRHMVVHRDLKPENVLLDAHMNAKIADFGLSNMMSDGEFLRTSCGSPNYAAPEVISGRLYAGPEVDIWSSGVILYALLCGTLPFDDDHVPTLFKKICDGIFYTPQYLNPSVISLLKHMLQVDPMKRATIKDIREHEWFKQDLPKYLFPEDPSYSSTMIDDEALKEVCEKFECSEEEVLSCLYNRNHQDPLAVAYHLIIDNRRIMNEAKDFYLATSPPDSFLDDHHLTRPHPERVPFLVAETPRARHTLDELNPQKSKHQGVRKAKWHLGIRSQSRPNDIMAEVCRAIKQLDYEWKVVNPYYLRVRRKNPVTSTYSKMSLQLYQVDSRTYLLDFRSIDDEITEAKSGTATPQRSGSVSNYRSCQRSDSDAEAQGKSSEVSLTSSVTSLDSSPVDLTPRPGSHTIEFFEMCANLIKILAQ

[9] = molecular target: 5'-AMP-activated protein kinase catalytic subunit alpha-1 (Homo sapiens) (UniProt Q13131); settings: at 1 µM
[10] = molecular target: 5'-AMP-activated protein kinase catalytic subunit alpha-2 (Homo sapiens) (UniProt P54646); settings: at 0.1 µM
5'-AMP-activated protein kinase catalytic subunit alpha-2 (Homo sapiens), sequence (P54646 whole entry, looked up): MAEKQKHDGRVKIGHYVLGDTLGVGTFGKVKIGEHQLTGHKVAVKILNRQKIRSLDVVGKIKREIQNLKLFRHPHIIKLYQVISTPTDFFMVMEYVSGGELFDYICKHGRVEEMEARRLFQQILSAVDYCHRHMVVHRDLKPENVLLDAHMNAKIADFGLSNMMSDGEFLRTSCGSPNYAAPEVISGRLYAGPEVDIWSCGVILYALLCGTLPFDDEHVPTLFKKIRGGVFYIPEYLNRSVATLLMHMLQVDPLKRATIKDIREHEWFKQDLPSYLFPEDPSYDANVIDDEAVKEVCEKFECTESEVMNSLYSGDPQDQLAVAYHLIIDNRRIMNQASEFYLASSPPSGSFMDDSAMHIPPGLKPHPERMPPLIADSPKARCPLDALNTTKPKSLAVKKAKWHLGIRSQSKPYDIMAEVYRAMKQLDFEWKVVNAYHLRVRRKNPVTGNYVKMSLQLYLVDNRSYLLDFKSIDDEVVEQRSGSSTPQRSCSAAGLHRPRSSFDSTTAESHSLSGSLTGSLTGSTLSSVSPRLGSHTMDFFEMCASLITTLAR

[11] = molecular target: 5'-AMP-activated protein kinase catalytic subunit alpha-2 (Homo sapiens) (UniProt P54646); settings: at 1 µM
[12] = molecular target: T4, NUAK family SNF1-like kinase 1 (Homo sapiens) (UniProt O60285); settings: at 0.1 µM
T4 sequence (whole entry): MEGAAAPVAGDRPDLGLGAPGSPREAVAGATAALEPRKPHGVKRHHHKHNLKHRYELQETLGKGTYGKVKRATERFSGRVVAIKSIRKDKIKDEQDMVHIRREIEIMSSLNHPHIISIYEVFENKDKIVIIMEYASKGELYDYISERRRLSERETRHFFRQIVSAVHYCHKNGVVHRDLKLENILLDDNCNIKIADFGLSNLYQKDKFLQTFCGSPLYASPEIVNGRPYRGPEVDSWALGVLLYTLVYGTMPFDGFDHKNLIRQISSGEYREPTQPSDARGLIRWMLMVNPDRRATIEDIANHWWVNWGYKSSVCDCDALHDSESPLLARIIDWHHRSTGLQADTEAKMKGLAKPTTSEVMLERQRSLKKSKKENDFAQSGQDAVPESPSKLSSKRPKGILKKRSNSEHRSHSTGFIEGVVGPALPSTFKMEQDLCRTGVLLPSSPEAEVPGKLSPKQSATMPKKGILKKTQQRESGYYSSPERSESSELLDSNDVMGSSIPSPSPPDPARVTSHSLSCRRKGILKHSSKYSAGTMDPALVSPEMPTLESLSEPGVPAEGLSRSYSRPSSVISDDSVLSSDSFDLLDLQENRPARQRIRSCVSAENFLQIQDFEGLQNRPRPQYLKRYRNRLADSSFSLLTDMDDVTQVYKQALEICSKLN

[13] = molecular target: T4, NUAK family SNF1-like kinase 1 (Homo sapiens); settings: at 1 µM
[14] = molecular target: T5, Serine/threonine-protein kinase BRSK1 (Homo sapiens) (UniProt Q8TDC3); settings: at 0.1 µM
T5 sequence (whole entry): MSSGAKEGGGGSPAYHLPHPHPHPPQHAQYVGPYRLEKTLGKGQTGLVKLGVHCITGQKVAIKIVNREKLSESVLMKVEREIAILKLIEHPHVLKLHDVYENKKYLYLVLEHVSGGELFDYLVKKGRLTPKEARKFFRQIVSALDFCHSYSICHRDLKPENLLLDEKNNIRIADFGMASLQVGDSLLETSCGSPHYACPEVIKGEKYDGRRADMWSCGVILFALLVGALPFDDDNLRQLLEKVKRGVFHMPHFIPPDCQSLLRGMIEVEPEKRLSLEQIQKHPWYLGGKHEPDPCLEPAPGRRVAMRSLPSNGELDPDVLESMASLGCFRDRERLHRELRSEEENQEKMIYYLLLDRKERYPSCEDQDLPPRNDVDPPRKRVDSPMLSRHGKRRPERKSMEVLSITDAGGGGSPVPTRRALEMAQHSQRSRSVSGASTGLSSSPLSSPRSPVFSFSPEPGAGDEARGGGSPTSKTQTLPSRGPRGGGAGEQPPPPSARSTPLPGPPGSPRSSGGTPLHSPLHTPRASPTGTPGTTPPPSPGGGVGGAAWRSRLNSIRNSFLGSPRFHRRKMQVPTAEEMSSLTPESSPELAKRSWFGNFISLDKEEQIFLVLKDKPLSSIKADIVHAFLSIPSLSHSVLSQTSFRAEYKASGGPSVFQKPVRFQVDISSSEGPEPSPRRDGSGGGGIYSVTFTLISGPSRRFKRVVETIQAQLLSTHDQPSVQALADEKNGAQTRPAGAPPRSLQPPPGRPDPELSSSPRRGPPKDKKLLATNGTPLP

[15] = molecular target: T5, Serine/threonine-protein kinase BRSK1 (Homo sapiens); settings: at 1 µM
[16] = molecular target: T6, Serine/threonine-protein kinase BRSK2 (Homo sapiens) (UniProt Q8IWQ3); settings: at 0.1 µM
T6 sequence (whole entry): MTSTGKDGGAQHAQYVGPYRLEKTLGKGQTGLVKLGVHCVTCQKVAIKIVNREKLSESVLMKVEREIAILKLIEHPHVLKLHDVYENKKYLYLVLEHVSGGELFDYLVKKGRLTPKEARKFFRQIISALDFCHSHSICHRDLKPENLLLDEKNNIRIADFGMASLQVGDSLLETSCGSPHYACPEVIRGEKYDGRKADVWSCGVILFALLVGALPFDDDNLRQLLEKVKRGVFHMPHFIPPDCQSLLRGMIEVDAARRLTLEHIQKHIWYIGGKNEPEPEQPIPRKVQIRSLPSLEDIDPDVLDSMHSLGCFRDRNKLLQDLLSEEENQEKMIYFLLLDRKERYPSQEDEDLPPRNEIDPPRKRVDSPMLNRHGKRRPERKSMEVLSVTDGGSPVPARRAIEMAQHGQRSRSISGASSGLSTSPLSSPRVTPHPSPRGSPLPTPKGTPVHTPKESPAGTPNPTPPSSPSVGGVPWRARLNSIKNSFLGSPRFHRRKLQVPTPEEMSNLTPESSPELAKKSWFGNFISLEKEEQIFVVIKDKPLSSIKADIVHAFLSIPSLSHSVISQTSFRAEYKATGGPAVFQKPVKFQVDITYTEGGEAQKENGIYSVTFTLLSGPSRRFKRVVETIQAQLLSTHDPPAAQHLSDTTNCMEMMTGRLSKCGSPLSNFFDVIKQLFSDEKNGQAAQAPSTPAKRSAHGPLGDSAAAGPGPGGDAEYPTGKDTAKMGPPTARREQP

[17] = molecular target: T6, Serine/threonine-protein kinase BRSK2 (Homo sapiens); settings: at 1 µM
[18] = molecular target: Calcium/calmodulin-dependent protein kinase type 1D (Homo sapiens) (UniProt Q8IU85); settings: at 0.1 µM
Calcium/calmodulin-dependent protein kinase type 1D (Homo sapiens), sequence (Q8IU85 whole entry, looked up): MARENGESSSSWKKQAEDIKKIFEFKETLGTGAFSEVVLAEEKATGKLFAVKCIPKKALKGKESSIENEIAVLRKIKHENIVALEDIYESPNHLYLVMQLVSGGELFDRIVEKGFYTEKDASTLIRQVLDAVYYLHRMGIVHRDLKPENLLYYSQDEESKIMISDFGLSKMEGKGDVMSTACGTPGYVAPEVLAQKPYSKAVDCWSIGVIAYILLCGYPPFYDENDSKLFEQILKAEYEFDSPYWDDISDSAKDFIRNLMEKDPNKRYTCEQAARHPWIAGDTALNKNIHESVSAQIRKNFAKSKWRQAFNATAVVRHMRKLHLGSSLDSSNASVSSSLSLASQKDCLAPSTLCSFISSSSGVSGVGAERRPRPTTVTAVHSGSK

[19] = molecular target: Calcium/calmodulin-dependent protein kinase type 1D (Homo sapiens) (UniProt Q8IU85); settings: at 1 µM
[20] = molecular target: Calcium/calmodulin-dependent protein kinase type II subunit alpha (Homo sapiens) (UniProt Q9UQM7); settings: at 0.1 µM;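 also: reported values are averages (mean inhibition of CAMK2A)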
Calcium/calmodulin-dependent protein kinase type II subunit alpha (Homo sapiens), sequence (Q9UQM7 whole entry): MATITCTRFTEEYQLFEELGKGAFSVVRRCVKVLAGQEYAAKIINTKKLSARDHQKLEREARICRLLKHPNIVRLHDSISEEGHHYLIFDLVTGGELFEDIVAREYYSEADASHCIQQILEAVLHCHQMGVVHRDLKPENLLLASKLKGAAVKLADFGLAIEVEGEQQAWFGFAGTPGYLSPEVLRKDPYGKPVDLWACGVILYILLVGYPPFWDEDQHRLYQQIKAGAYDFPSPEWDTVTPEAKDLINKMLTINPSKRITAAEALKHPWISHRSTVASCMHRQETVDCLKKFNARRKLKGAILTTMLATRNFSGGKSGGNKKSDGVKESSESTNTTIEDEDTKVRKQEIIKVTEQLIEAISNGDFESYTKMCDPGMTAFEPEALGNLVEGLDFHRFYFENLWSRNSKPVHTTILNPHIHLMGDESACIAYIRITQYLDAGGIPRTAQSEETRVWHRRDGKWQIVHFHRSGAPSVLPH

Ribosomal protein S6 kinase alpha-6 (Homo sapiens), sequence (Q9UK32 whole entry): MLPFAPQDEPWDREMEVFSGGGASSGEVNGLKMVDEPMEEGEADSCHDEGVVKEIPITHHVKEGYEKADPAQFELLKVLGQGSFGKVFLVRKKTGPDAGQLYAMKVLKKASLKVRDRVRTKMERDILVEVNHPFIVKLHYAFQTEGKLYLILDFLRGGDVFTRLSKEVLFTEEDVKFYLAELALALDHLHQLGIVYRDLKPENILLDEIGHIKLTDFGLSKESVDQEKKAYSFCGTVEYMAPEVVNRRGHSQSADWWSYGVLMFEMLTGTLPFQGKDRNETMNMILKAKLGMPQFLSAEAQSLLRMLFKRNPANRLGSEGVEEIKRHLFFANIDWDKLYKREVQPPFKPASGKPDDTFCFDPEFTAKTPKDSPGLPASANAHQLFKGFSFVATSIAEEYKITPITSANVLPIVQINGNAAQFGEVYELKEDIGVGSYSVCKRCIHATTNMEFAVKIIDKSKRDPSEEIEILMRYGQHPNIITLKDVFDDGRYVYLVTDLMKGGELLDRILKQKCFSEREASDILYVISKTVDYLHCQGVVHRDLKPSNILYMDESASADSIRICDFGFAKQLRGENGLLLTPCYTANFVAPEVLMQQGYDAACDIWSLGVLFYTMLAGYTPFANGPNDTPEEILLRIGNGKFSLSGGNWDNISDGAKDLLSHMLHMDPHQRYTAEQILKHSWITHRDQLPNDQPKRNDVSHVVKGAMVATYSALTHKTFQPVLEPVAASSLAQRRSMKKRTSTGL

Structure (SMILES) | inhibition [1] [%] | inhibition [2] [%] | inhibition [3] [%] | inhibition [4] [%] | inhibition [5] [%] | inhibition [6] [%] | inhibition [7] [%] | inhibition [8] [%] | inhibition [9] [%] | inhibition [10] [%] | inhibition [11] [%] | inhibition [12] [%] | inhibition [13] [%] | inhibition [14] [%] | inhibition [15] [%] | inhibition [16] [%] | inhibition [17] [%] | inhibition [18] [%] | inhibition [19] [%] | inhibition [20] [%]
COc1cc(Nc2ncc(-c3ccccc3)o2)cc(OC)c1OC | 6.6 | 1.24 | 5.44 | 3.15 | 1.18 | 0.24 | 0.29 | 0.26 | 9.16 | 5 | 5.35 | 24.4 | 61 | -0.43 | 5.91 | 0.44 | 10.5 | -1.93 | -0.01 | -3.81
NC(=O)Cc1ccccc1Oc1nccc(-c2c(-c3ccc(F)cc3)ncn2C2CCNCC2)n1 | 2.01 | -0.43 | 0.48 | 1.13 | 0.76 | 0.96 | 0.86 | 2.61 | 1.44 | 1.24 | 2.59 | 0.84 | 2.97 | 4.71 | 6.12 | 4.74 | 5.25 | 0.63 | 1.65 | 2.81
NS(=O)(=O)c1ccc(Nc2cc(-c3ccc(O)c(F)c3)n[nH]2)cc1 | 59.5 | -0.99 | 3.11 | -0.41 | 3.07 | 0.2 | -0.29 | 0.53 | 15.2 | 0.54 | 8.67 | 2.73 | 11 | 0.57 | 10.9 | 2.75 | 16.7 | -0.17 | 0.78 | -4.96
O=C(Nc1n[nH]c2cc(-c3ccccc3)ccc12)C1CC1 | 3.11 | 2.86 | 5.38 | 1.79 | 1.73 | 4.57 | 3.95 | 3.49 | 4.22 | 4.21 | 7.53 | 4.99 | 2.6 | 4.46 | 21 | 3.64 | 19.7 | 0.34 | -0.38 | 3.14
COc1cccc(-n2cnc3c(N/N=C/c4ccncc4)ncnc32)c1 | 1.9 | 1.3 | 4.05 | 1.67 | 2.41 | 3.19 | 3.83 | 1.05 | 3.79 | -1.1 | 1.47 | 2.39 | 22.3 | -0.01 | 4.34 | -0.23 | 6.3 | 0.54 | -0.39 | 0.58
CN(c1ccc(NC(=O)Nc2c(Cl)cccc2Cl)cc1)c1ccnc(Nc2cccc(CS(C)(=O)=O)c2)n1 | 1.06 | 1.73 | 7.64 | 5.92 | 22.8 | 3.73 | 4.02 | 2.22 | 3.05 | -0.21 | 3.21 | 9.51 | 30.2 | 0.84 | 9.78 | 2.74 | 8.66 | 1.34 | -0.13 | 2.56
O=C(Nc1n[nH]c2nc(-c3ccc(O)cc3)c(Br)cc12)C1CC1 | 59.7 | 3.83 | 12.1 | 6.54 | 24.8 | 5.88 | 16.7 | 5.78 | 20.1 | 4.36 | 12.1 | 8.05 | 30.2 | 25.8 | 66.8 | 33.5 | 70.2 | 3.09 | 14.4 | 4.24
